Records with an inconclusive call do not appear. Where a call stands in place of a potency, no number is given. Activity calls are given as the source filed them. Calls follow the shape of the dose curve; as a rule, active = well fitted inhibition curve with a large enough effect; inconclusive = small, poorly fitted or top-dose-only effect; inactive = flat fitted curve, though single readings scatter.
System: Zika virus NS2B-NS3 protease
Assay: Primary screen GU AMC qHTS for Zika virus inhibitors (AID 1347154); also: nearly all actives have a fitted effect of over 70% in size
Conditions: Zika NS2B-NS3 unlinked protease, AMC fluorogenic substrate; series mostly up to 54.1 µM
How it was run: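 Fluorogenic AMC-substrate cleavage by noncovalent NS2B-NS3 protease complex (25 nM, pH 8.0 Tris buffer with Tween 20) followed for 15 minutes at room temperature (~20% conversion). Percent inhibition from ex340/em450 signal change, fitted by 4-parameter Hill equation.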

SMILES | Potency
CN1CCN(C(c2ccccc2)c2ccccc2)CC1 | inactive
OC[C@H]1O[C@H](O[C@]2(CCl)O[C@H](CCl)[C@@H](O)[C@@H]2O)[C@H](O)[C@@H](O)[C@H]1Cl | inactive
CNC(=O)CN(CCN(CCN(CC(=O)[O-])CC(=O)NC)CC(=O)[O-])CC(=O)[O-].O.[Gd+3] | inactive
COC(=O)[C@@H]1CC2=CC(=O)CC[C@]2(C)[C@@]23O[C@@H]2C[C@@]2(C)[C@@H](CC[C@@]24CCC(=O)O4)[C@H]13 | inactive
COC(=O)C1=C(C)NC(C)=C(C(=O)O[C@@H]2CCCN(Cc3ccccc3)C2)[C@@H]1c1cccc([N+](=O)[O-])c1 | inactive
CN=C(NC#N)NCCSCc1csc(N=C(N)N)n1 | inactive
Cc1ccc(Nc2c(F)cccc2Cl)c(CC(=O)O)c1 | inactive
C[C@]12CC[C@H]3[C@@H](CCC4=CC(=O)CC[C@@]43C)[C@@H]1CC[C@@H]2C(=O)CO | inactive
CCCCCCCCCCCCCCCC[N+](C)(C)CC | inactive
Oc1c(I)cc(Cl)c2cccnc12 | inactive
Cc1ccccc1C(=O)Nc1ccc(C(=O)N2CCCC(N(C)C)c3ccccc32)cc1 (stereo unspecified) | inactive
CCCCCCCCCCCCCCNCCO | inactive
O=S1(=O)c2cccc3cccc(c23)N1CCCN1CCN(c2ccc(F)cc2)CC1 | inactive
O=c1[nH]c(=O)n([C@H]2CCCO2)cc1F | inactive
Cc1nc2n(c(=O)c1CCN1CCC(c3noc4cc(F)ccc34)CC1)CCC[C@H]2O | inactive
CCOc1ccc(NC(=O)CC(C)O)cc1 (stereo unspecified) | inactive
CC(=O)Nc1c(I)cc(I)c(C(=O)O)c1I | inactive
CCCCS(=O)(=O)N[C@@H](Cc1ccc(OCCCCC2CCNCC2)cc1)C(=O)O | inactive
CCOC(=O)/C=C(C)/C=C/C=C(C)/C=C/c1c(C)cc(OC)c(C)c1C | inactive
CC(O)C(=O)O (stereo unspecified) | inactive
c1ccc(OCc2ccc(CCCN3CCOCC3)cc2)cc1 | inactive

Source: PubChem BioAssay (NCATS)
